Of roughly 7,900 targets only a part is listed; those with a hit were picked by preference. About 0.6% of all pairs of compound and target were hits. A number with no mark means an inactive call.
Columns and labels:
Assay in all cases: log2 fold change, soluble protein after heating vs DMSO (PISA); higher = thermal stabilisation; K562 cells, 10 uM, 30 min; active = over 0.2 and 3.5 SD of the protein, either way, in both replicates (recomputed)
[1] = compound: COC1=CC=C(C=C1)CN2C=CC3=C2C=C(C=C3)C(=O)NO
Procedure, shortened: (§1)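 Thermal stability values are relative to control samples and come from duplicates. They are expressed as log2 fold changes. For measurement, K562 cells (2×10^6 cells/mL) received 10 μM compound for 30 min, and aliquots were heated for 3 min over 48°C-58°C, pooled, and extracted at 4°C in PBS with 0.5% NP-40. Soluble protein, the supernatant after 21,000xg for 90 min, was quantified by TMTpro 16plex LC-MS/MS with equalised channel sums.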

filanesib = compound: CON(C)C(=O)N1N=C(c2cc(F)ccc2F)S[C@@]1(CCCN)c1ccccc1 [filanesib]
Procedure, shortened: as §1

zotarolimus = compound: CO[C@H]1C[C@@H]2CC[C@@H](C)[C@@](O)(O2)C(=O)C(=O)N2CCCC[C@H]2C(=O)O[C@H]([C@H](C)C[C@@H]2CC[C@H](n3cnnn3)[C@H](OC)C2)CC(=O)[C@H](C)/C=C(\C)[C@@H](O)[C@@H](OC)C(=O)[C@H](C)C[C@H](C)/C=C/C=C/C=C/1C [zotarolimus]
Procedure, shortened: as §1

idasanutlin = compound: COc1cc(C(=O)O)ccc1NC(=O)[C@@H]1N[C@@H](CC(C)(C)C)[C@](C#N)(c2ccc(Cl)cc2F)[C@H]1c1cccc(Cl)c1F [idasanutlin]
Procedure, shortened: as §1

alisertib = compound: COc1cc(Nc2ncc3c(n2)-c2ccc(Cl)cc2C(c2c(F)cccc2OC)=NC3)ccc1C(=O)O [alisertib]
Procedure, shortened: as §1

[2] = compound: COc1cc2nc(-c3cc(F)ccc3O)nc(N[C@@H]3CNC[C@H]3C(C)(C)O)c2cc1OC
Procedure, shortened: as §1

gefitinib = compound: COc1cc2ncnc(Nc3ccc(F)c(Cl)c3)c2cc1OCCCN1CCOCC1 [gefitinib]
Procedure, shortened: as §1

[3] = compound: COc1cccc2cc(-c3nc([C@H]4CC[C@H](C(=O)O)CC4)n4ncnc(N)c34)[nH]c12
Procedure, shortened: as §1

lapatinib = compound: CS(=O)(=O)CCNCc1ccc(-c2ccc3ncnc(Nc4ccc(OCc5cccc(F)c5)c(Cl)c4)c3c2)o1 [lapatinib]
Procedure, shortened: as §1

pictilisib = compound: CS(=O)(=O)N1CCN(Cc2cc3nc(-c4cccc5[nH]ncc45)nc(N4CCOCC4)c3s2)CC1 [pictilisib]
Procedure, shortened: as §1

Chain of UniProt P43362 (P43362 whole entry, looked up): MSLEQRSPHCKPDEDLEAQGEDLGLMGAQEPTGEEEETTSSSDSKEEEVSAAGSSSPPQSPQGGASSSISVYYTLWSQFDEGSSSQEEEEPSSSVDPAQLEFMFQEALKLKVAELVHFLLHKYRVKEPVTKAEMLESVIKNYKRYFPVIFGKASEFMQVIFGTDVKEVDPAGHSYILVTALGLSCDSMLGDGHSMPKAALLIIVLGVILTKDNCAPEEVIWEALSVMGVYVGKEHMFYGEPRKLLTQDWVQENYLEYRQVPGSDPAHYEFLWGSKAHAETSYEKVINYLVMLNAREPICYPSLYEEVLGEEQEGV
Chain of UniProt Q96GA3 (Q96GA3 whole entry, looked up): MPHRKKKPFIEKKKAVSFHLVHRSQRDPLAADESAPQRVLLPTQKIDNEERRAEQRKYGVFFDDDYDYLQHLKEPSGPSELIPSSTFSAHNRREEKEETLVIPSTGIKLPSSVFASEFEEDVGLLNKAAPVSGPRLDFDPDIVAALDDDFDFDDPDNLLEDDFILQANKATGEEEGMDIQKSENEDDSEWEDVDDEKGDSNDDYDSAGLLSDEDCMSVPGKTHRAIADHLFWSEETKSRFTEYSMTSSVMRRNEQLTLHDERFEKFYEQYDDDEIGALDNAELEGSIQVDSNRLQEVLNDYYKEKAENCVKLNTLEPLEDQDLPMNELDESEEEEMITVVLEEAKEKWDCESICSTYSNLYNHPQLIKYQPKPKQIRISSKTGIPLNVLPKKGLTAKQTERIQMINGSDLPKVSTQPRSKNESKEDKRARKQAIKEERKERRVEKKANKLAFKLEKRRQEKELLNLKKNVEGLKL
Chain of UniProt Q96PC5 (Q96PC5 whole entry, looked up): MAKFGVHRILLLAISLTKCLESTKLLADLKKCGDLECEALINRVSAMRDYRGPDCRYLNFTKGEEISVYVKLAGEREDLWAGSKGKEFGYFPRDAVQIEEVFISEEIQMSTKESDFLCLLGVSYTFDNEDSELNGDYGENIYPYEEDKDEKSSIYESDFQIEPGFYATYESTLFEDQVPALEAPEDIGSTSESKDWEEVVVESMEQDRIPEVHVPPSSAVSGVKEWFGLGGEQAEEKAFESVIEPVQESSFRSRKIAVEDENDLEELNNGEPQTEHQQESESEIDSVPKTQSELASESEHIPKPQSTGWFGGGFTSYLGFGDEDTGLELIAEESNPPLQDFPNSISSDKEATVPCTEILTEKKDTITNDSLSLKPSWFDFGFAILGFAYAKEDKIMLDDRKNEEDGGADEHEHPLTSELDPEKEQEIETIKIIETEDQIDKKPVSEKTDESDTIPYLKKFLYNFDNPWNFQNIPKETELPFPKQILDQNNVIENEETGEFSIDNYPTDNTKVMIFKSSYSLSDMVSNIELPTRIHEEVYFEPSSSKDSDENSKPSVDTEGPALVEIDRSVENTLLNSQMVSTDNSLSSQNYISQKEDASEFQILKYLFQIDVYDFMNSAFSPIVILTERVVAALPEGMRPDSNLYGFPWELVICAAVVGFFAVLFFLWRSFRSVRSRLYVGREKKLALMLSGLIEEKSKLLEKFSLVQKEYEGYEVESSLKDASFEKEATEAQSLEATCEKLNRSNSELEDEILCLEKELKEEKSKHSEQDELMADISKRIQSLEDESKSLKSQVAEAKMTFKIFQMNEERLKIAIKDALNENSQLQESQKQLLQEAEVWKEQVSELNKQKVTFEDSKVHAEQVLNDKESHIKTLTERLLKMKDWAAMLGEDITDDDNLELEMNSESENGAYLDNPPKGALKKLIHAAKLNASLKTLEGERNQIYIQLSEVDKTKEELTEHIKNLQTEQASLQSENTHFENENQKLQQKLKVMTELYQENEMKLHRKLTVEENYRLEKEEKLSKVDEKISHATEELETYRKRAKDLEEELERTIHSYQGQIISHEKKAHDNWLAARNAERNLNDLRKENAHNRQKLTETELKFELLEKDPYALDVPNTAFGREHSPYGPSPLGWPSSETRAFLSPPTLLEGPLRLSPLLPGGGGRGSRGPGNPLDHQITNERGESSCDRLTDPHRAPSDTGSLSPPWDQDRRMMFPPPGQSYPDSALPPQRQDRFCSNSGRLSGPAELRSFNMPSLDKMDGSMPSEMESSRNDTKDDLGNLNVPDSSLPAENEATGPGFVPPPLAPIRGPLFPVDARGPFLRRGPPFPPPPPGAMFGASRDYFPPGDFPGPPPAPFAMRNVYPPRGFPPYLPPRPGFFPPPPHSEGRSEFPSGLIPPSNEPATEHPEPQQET
Chain of UniProt P27816 (P27816 whole entry, looked up): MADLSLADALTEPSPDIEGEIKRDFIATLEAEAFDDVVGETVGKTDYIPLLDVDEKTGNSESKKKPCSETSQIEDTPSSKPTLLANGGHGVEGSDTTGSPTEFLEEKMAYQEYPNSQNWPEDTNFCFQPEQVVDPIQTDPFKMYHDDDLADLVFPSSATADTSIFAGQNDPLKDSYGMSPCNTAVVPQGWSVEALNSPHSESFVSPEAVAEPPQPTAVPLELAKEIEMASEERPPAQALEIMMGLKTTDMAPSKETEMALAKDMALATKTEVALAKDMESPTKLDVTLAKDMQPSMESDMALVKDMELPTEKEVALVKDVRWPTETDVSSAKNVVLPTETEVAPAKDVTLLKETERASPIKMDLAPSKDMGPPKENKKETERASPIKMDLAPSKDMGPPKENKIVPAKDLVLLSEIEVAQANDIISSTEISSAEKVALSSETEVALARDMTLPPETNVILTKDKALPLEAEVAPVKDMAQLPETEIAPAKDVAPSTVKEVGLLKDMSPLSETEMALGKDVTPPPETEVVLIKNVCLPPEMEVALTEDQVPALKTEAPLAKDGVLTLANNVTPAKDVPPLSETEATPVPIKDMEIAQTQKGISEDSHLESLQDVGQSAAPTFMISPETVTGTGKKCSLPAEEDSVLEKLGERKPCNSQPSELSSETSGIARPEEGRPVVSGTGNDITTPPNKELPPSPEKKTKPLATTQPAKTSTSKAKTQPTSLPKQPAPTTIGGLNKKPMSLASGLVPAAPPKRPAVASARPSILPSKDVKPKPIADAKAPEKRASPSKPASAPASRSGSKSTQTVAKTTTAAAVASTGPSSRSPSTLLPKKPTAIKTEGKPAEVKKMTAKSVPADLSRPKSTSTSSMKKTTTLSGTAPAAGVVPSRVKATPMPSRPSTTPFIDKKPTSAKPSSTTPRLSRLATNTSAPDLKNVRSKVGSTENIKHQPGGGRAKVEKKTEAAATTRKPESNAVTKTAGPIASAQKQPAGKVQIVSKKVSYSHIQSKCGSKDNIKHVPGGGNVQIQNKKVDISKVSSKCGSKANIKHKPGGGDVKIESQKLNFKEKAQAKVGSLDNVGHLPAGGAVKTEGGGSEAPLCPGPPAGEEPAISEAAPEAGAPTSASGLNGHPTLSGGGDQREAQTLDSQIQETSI
Chain of UniProt P29966 (P29966 whole entry, looked up): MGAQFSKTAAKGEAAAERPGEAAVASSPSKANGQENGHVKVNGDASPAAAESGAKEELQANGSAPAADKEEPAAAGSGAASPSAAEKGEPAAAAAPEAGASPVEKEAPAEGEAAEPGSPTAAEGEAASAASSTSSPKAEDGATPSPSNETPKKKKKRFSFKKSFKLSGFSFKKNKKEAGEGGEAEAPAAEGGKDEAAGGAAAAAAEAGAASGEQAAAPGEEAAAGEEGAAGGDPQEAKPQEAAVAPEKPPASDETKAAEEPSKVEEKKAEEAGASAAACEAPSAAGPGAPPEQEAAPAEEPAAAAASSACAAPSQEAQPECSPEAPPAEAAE
Chain of UniProt Q8TBB5 (Q8TBB5 whole entry, looked up): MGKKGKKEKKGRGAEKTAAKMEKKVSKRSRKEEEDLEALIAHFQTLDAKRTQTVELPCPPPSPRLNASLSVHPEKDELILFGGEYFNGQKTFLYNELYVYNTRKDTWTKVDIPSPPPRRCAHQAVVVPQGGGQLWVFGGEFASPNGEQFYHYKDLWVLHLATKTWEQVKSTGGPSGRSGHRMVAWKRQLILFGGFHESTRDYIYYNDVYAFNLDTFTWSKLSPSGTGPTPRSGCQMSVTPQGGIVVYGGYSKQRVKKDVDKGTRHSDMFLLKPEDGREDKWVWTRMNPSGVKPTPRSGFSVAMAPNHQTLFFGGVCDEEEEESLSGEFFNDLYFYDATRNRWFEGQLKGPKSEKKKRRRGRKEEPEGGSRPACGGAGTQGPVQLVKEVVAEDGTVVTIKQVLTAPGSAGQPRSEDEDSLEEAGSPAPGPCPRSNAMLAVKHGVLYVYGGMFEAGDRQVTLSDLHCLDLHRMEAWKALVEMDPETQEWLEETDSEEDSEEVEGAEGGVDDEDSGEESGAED
Chain of UniProt O43934 (O43934 whole entry, looked up): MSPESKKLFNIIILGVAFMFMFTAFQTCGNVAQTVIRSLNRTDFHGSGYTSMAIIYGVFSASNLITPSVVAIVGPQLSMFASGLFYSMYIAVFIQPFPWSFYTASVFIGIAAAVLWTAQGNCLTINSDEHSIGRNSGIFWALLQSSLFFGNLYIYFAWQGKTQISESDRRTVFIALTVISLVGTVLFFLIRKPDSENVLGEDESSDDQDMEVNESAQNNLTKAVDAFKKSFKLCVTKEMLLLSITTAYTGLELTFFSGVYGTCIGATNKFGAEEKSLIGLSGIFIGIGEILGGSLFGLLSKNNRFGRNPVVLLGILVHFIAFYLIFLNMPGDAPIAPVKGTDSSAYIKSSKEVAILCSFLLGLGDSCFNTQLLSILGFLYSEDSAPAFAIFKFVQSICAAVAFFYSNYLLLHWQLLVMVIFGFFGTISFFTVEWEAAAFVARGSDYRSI
Chain of UniProt Q07820 (Q07820 whole entry, looked up): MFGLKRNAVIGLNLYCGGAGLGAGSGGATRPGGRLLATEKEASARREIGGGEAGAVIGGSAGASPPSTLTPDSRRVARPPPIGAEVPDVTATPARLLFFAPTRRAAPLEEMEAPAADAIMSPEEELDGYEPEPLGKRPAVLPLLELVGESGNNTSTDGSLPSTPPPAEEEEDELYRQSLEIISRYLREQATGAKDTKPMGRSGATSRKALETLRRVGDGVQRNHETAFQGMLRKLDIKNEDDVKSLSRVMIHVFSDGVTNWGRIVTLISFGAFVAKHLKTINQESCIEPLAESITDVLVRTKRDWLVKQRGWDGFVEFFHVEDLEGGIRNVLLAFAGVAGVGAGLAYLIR

Target | log2 fold change [1] | log2 fold change (filanesib) | log2 fold change (zotarolimus) | log2 fold change (idasanutlin) | log2 fold change (alisertib) | log2 fold change [2] | log2 fold change (gefitinib) | log2 fold change [3] | log2 fold change (lapatinib) | log2 fold change (pictilisib)
MAP3K4 isoform 2 (UniProt Q9Y6R4) | 0.004 | -0.037 | 0.003 | -0.023 | -0.043 | 0.03 | 0.034 | 0.086 | 0.024 | 0.11
KRAS isoform 2 (UniProt P01116) | 0.01 | 0.005 | -0.033 | 0.099 | 0.029 | 0.037 | 0.015 | 0.033 | -0.009 | 0.046
KTN1 (UniProt Q86UP2) | 0.023 | 0.146 | 0.034 | 0.004 | 0.032 | -0.001 | -0.08 | -0.116 | -0.038 | -0.086
LARP1 (UniProt Q6PKG0) | 0 | 0.048 | -0.048 | 0.089 | 0.137 | -0.001 | -0.049 | -0.161 | 0.023 | -0.152
LEMD2 (UniProt Q8NC56) | -0.051 | -0.211 | 0 | -0.008 | 0.044 | -0.271 | 0.061 | 0.047 | 0.133 | -0.007
LDLRAP1 (UniProt Q5SW96) | 0.023 |  |  |  |  |  |  |  |  | 
MAPKAPK3 (UniProt Q16644) | -0.146 | 0 | -0.034 | -0.088 | 0.018 | 0.037 | 0.27 | 0.01 | -0.065 | 0.039
KDM5D isoform 3 (UniProt Q9BY66) | -0.592 (active) | 0.073 | -0.053 | -0.058 | -0.044 | 0.045 | -0.021 | -0.072 | -0.047 | 0.049
LMNB2 (UniProt Q03252) | -0.023 | 0.1 | -0.064 | 0.099 | 0.004 | -0.005 | -0.001 | 0.069 | 0.059 | 0.03
LMF2 (UniProt Q9BU23) | -0.041 | -0.011 | -0.027 | -0.02 | -0.025 | -0.014 | 0.013 | -0.021 | 0.062 | -0.095
ITPRIP (UniProt Q8IWB1) | -0.042 | -0.022 | -0.024 | 0.014 | 0.012 | -0.021 | 0.018 | -0.043 | -0.038 | 0.049
MAPRE3 (UniProt Q9UPY8) | -0.242 (active) | 0.006 | 0.013 | 0.023 | 0.022 | 0.033 | 0.004 | -0.013 | -0.044 | -0.008
MARCKS (UniProt P29966) | 0.108 | 0.004 | 0.001 | 0.062 | 0.006 | -0.016 | -0.003 | 0.069 | 0.019 | -0.225
MCL1 (UniProt Q07820) | -0.092 | 0.029 | 0.093 | 0.145 | -0.12 | -0.442 (active) | -0.18 | 0.055 | -0.249 | -0.026
IRAK4 (UniProt Q9NWZ3) | 0.012 | -0.028 | 0.01 | 0.004 | -0.059 | 0.104 | 0.109 | 0.007 | -0.004 | -0.099
MFSD11 (UniProt O43934) | -0.029 | -0.464 (active) | -0.003 | -0.055 | -0.009 | -0.046 | -0.064 | -0.002 | 0.041 | 0.02
LPCAT3 (UniProt Q6P1A2) | -0.067 | -0.352 (active) | -0.065 | -0.086 | -0.055 | -0.117 | -0.024 | -0.017 | 0.172 | -0.011
MEPCE (UniProt Q7L2J0) | -0.706 (active) | 0.042 | 0.042 | 0.036 | -0.093 | -0.167 | 0.078 | 0.013 | 0.102 | -0.013
MIA2 (UniProt Q96PC5) | -0.017 | 0.121 | 0.037 | -0.017 | 0.069 | 0.027 | 0.034 | -0.109 | 0.029 | -0.019
KIAA1324L (UniProt A8MWY0) | -0.03 | 0.091 | -0.09 | 0.07 | -0.013 | 0.028 | 0.109 | 0.049 | -0.026 | 0.005
ITIH4 (UniProt Q14624) | 0.252 | -0.174 | -0.896 (active) | 0.184 | -0.047 | -0.146 | -0.093 | 0.277 | -0.034 | -0.241
LTV1 (UniProt Q96GA3) | -0.019 | 0.17 | 0.067 | 0.133 | -0.06 | 0.022 | -0.097 | -0.095 | 0.05 | 0
MAP4 (UniProt P27816) | -0.002 | 0.022 | -0.029 | 0.028 | -0.034 | -0.027 | -0.019 | -0.003 | -0.002 | -0.078
KLHDC4 (UniProt Q8TBB5) | -0.045 | 0.435 (active) | 0.044 | 0.199 | -0.023 | 0.076 | 0.03 | 0.1 | -0.026 | 0.029
MAGEA9 (UniProt P43362) | -0.246 | 0.003 | 0.015 | 0.087 | 0.057 | 0.024 | 0.034 | 0.033 | -0.018 | -0.018
MAPKAPK5 (UniProt Q8IW41) | -0.011 | -0.133 | 0.009 | -0.017 | -0.084 | 0.269 | 0 | -0.038 | 0.078 | 0.134
MAIP1 (UniProt Q8WWC4) | 0.054 | -0.12 | -0.025 | -0.033 | -0.047 | -0.088 | -0.002 | 0.095 | 0.036 | 0.01
L2HGDH (UniProt Q9H9P8) | 0.096 | -0.121 | 0.07 | -0.037 | -0.019 | -0.034 | -0.01 | 0.041 | -0.069 | 0.115
IGF2R (UniProt P11717) | 0.041 | 0.007 | -0.014 | -0.012 | -0.058 | -0.065 | -0.003 | 0 | 0.015 | 0.002
MAP4K5 (UniProt Q9Y4K4) | 0.01 | -0.083 | 0.021 | 0.067 | 0.134 | 0.224 | -0.011 | 0.011 | 0.15 | 0.012

From the supplement of paper PMC10849652
